According to PMC4336329 (PLoS ONE, 2015):
Out of some 310,000 compounds screened, about 2,200 (0.71%) showed an effect of 50% or more. Effects have a minus sign here. The sample as a whole holds a higher share of strong results than the screen did.

The molecules below were run against human ether-à-go-go-related gene (hERG) potassium channel (human, UniProt Q12809) (assay: primary screen, population patch clamp on CHO cells stably expressing hERG; higher = less effect of the substance).
Method: Briefly, Chinese hamster ovary (CHO) cells stably expressing the hERG channel were dislodged from tissue culture flasks and dispensed into PPC plates. […] During the recording, background leak currents were estimated by a 100 ms step to -80 mV from an initial holding potential of -70 mV and subtracted from the subsequent current measurement. The campaign was conducted in two phases using slight differences in recording protocol. In the first phase, the initial voltage pulse used a 100 ms step to -30 mV from a holding potential of -70 mV, a 2 s conditioning step to +25 mV, and a 2 s test step to -30 mV. During the second phase of the screen, the potential during the conditioning step was raised to +45 mV. In both phases of the campaign, a secondary voltage pulse was applied using the same parameters as the second phase initial pulse. The initial and secondary pulses were applied in the absence of compound, and upon application of 1 μM and 10 μM test concentrations. Small molecule effects on hERG current density were quantified by […].

human ether-à-go-go-related gene (hERG) potassium channel, sequence (Q12809 whole entry, looked up): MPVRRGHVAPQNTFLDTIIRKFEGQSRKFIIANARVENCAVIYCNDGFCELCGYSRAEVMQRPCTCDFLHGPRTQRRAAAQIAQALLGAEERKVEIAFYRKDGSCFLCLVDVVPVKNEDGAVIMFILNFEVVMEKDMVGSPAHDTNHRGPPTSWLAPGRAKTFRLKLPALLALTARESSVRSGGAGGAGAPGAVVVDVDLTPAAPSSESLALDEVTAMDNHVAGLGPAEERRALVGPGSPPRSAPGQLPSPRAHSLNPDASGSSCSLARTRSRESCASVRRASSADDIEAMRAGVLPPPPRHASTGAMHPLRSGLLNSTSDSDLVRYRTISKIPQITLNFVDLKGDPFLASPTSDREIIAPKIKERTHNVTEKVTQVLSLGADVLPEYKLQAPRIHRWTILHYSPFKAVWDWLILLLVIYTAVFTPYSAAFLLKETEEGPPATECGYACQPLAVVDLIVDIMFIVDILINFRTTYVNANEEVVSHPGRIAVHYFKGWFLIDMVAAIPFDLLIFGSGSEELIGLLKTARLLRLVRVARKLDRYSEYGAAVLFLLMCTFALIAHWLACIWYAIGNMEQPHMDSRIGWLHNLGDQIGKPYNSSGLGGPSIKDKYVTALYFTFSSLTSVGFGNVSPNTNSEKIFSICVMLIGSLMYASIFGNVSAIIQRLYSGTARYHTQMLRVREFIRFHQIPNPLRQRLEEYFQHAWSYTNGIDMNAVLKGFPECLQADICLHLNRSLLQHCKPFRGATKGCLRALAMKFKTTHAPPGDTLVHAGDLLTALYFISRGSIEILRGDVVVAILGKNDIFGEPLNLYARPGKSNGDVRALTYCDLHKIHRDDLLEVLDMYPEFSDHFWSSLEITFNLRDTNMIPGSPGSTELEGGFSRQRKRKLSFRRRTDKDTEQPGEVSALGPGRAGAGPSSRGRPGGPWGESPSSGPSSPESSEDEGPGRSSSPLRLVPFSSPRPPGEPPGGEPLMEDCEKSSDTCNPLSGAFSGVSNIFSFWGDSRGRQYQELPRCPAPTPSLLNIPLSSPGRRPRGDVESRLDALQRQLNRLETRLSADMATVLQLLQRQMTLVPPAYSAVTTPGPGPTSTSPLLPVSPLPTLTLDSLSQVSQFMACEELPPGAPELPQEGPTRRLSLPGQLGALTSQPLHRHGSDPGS

| SMILES | hERG current change (%, negative = inhibition) at 1uM |
| --- | --- |
| Cc1ccccc1C(=O)Nc1ccnn1C1CCN(CC2CC=CCC2)CC1 (stereo not shown) | -33.5% |
| COC(=O)CN1C(=O)Nc2ccc(Cl)cc2C1c1ccccc1 (stereo not shown) | 22.6% |
| Cc1ccc(S(=O)(=O)N2CCN(c3ccc(C(F)(F)F)cc3[N+](=O)[O-])CC2)cc1 | 2.51% |
| OCC1(Cc2cccc(C(F)(F)F)c2)CCN(Cc2cc(F)cc(F)c2)CC1 | 4.2% |
| CC(C)C[C@@H](COc1ccccc1)N1CCN(Cc2ccccc2)CCC1=O | -4.6% |
| COc1ccc(-c2nc(CN3CCN(Cc4ccccc4)CC3)c(C)o2)cc1 | 4.17% |
| Fc1ccc(N2CCN(Cc3cn[nH]c3-c3ccccc3)CC2)cc1 | -27% |
| CN1CCN(CCOCCOc2ccc(Br)cc2Cl)CC1.O=C(O)C(=O)O | 10.1% |
| CCCCN=C(C)C1=C(O)CSC1=O | 15.8% |
| CCOc1ccc(-c2cc(C)[n+](CCc3ccc(OC)c(OC)c3)c(-c3ccc(OCC)cc3)c2)cc1.[O-][Cl+3]([O-])([O-])[O-] | -70.1% |
| O=C(Nc1ccc2c(c1)OCO2)c1cnccn1 | 8.63% |
| CC1C(=O)C(C)C(c2ccc([N+](=O)[O-])cc2)NC1c1ccc([N+](=O)[O-])cc1 (stereo not shown) | -4.32% |
| O=C(COc1ccc(-n2ccnc2)cc1)Nc1cccc(F)c1 | -13% |
| C#CCOCCOCCOCCNc1nc(N2CCOCC2)nc(N2CCN(C(=O)Cn3cc(CCC[NH+]=C(N)N)nn3)CC2)n1.[Cl-] | 17.5% |
| Cc1cc(C)nc(/N=C(\N)Nc2ccc(-c3ccccc3)cc2)n1 | -59.8% |
| O=C(c1ccco1)N1CCN(Cc2nnc(-c3ccccc3)o2)CC1 | -6.25% |
| COc1ccc(COc2ccsc2C(=O)Nc2ccc(Cl)c(Cl)c2)cc1 | 13.6% |
| NC(=O)c1nsc(C(=O)N(CC(=O)NCc2ccco2)c2ccccc2F)c1N | 1.03% |
| CCCCCn1c(CCCNC(=O)CC)nc2ccccc21 | -52.3% |
| CCn1c(N2CCN(Cc3ccc([N+](=O)[O-])cc3)CC2)nc2ccccc21.Cl | -81.2% |
| N#Cc1ccc(OCc2cccc(S(=O)(=O)N3CCOCC3)c2)cc1 | -57.3% |
| O=C(OCc1ccc([N+](=O)[O-])cc1)c1cc([N+](=O)[O-])ccc1N1CCOCC1 | -67.2% |
| CCOC(=O)Cc1nc2ccccc2o1 | 9.03% |

| SMILES | hERG current change (%, negative = inhibition) at 1uM |
| --- | --- |
| Nc1ccccc1C(=O)N=Nc1[nH]c(N)c2ccccc12 | 21% |
| CCCCn1c(SCC(=O)N2CCOCC2)nc2ccccc2c1=O | -39.4% |
| CN(C)c1cccc(C(=O)Nc2nc3ccccc3[nH]2)c1 | 14.7% |
| Cc1nc(C)c(-c2csc(Nc3ccc(O)c(C(=O)O)c3)n2)s1 | 13.6% |
| CCN1CCN(C(=O)/C=C/c2ccc(OC)c(OC)c2)CC1 | 14.8% |
| COc1cccc(CNS(=O)(=O)c2c(C(=O)N3CCCCCC3)c(C)n(C)c2C)c1 | 7.52% |
| O=[N+]([O-])c1ccc(CN2CCOCCOCCN(Cc3ccc([N+](=O)[O-])cc3)CCOCC2)cc1 | -86.9% |
| O=C(CSc1nnc(COc2ccccc2)o1)NC1CC2CCC1C2 (stereo not shown) | 14.8% |
| Cc1ccc(NC(=O)C2C(c3ccccc3)C2(Cl)Cl)c(C)c1 (stereo not shown) | 2.95% |
| Clc1cccc(CSc2nnc(-c3cccnc3)n2Cc2ccco2)c1 | -61% |
| Cc1cc(C)c[n+](-c2nc3ccccc3nc2[N-]S(=O)(=O)c2cccs2)c1 | 2.45% |
| CCCN1CCC(=O)N([C@H](COc2ccccc2)Cc2ccccc2)CC1 | -52.4% |
| O=C(Nc1ccc(F)cc1)N1CCCC(c2nc3c(nnn3Cc3ccccc3Cl)c(=O)[nH]2)C1 (stereo not shown) | 13.4% |
| CCCN1CCN(C(=O)c2oc3ccccc3c2NC(=O)COc2ccc(OC)cc2)CC1 | -46.3% |
| COc1ccc(C(=O)N2CCN(C3CCCCC3)CC2)c(OC)c1 | -75% |
| O=C(c1cccn2c(=O)c3cc(Cl)ccc3nc12)N1CCN(Cc2ccc3c(c2)OCO3)CC1 | -33.5% |
| Cc1cc(N2CCOCC2)n2cc(-c3ccc(F)cc3)nc2n1 | -34.9% |
| CC(=O)Nc1ccc(OCC(O)CN2C(C)CCCC2C)cc1.Cl (stereo not shown) | 15.2% |
| O=C(C1CCN(C2CCN(Cc3ccc4cc(F)ccc4n3)CC2)CC1)N1CCCC1 | -78.3% |
| Cc1cc(C)c(C)c(C(=O)c2ccccc2C(=O)O)c1C | 6.64% |
| CCOC(=O)CSc1nc2ccccc2c(=O)n1CC1CCCO1 (stereo not shown) | 9.44% |
| CC1(C)Cc2c(C#N)c(SCC(=O)c3ccccc3)nc(N3CCOCC3)c2CS1 | 13% |
| Cc1c(CN(C)C(=O)c2nn(C)cc2[N+](=O)[O-])cnn1C | 10.8% |
